Source: PubChem (National Center for Advancing Translational Sciences (NCATS))
D1 PAM = potentiators of human D1 dopamine receptor; AID 504651; 0.036% of 360,000 active; potentiation, % at 10 µM; HEK293 TREx D1 cells, calcium flux, dopamine EC20 potentiation; in the data active means potentiation above about 30%; further: 0% is about no effect
Target sequence (P21728 whole entry, looked up): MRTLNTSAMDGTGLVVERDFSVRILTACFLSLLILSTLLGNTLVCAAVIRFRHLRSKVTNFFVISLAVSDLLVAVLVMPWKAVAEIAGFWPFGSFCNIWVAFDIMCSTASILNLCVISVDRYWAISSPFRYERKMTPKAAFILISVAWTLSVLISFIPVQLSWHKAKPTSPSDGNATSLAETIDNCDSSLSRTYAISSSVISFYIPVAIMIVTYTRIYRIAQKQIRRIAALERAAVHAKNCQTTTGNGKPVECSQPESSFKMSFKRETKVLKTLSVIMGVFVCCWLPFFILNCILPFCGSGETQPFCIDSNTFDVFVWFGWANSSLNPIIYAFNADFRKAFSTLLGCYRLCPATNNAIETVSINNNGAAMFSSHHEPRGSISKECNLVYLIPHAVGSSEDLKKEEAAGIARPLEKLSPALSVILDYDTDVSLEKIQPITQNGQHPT
D1 agonist = human D1 receptor agonism. P21728. HEK293 T-REx D1 cells, calcium flux, agonist mode. activation, % at 2 µM. 1% of 360,000 active. AID 504660; further: 0% is about no effect
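Inducible HEK293 T-REx D1 cells, force-coupled to calcium signalling, were plated at 4000 cells/well with tetracycline and held overnight at 30 C. After no-wash calcium dye loading, compound-evoked calcium rise over 180 s flagged agonists.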
GRP78 ERSR act = ER stress response induction in glioma | U87-MG GRP78 promoter luciferase reporter, 16 h | Potency, µM, for inactives: at the highest dose activation, usual class: activators | 0.02% of 420,000 active | AID 602332; active means well fitted activation curve with a large enough effect; further: potency means the concentration at half of the fitted maximal effect; series mostly up to about 76 µM; % of control where 0% means no effect; nearly all actives have a fitted effect of over 35% in size
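Stably transfected U87-MG glioma cells carrying a GRP78-based luciferase sensor; 16 h compound incubation. Luminescence end-point read 10 min after Bright-Glo addition at room temperature.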
TRHR ag = activates the human TRH receptor; P34981; TRHR cells, calcium flux fluo-8, FDSS agonist mode; activation, % at 2 µM; 0.18% of 360,000 active; further: 0% is about no effect
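In this calcium-flux screen, cells bearing human TRHR are dye-loaded with fluo-8, baselined for 10 cycles, then exposed to library compounds; positive kinetic calcium responses during the agonist phase mark hits, with TRH as control.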
TRHR enhancer = allosteric enhancers of human TRH receptor; P34981; TRHR cells, fluo-8 calcium fluorescence, EC20 TRH enhancement; enhancement, % at 2 µM; 0.66% of 360,000 active; AID 493056; in the data active means enhancement above about 30%; further: 0% is about no effect
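Enhancer read-out: after compound pinning and an initial kinetic agonist-mode read, an EC20 of TRH (10 nM final) was injected and fluo-8 calcium signal (Ex 480/Em 530) followed at 1 s/cycle for 100 cycles in TRHR-expressing cells.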
D1 antag = blocks dopamine activation of the human D1 receptor; P21728; HEK293 TREx D1 cells, calcium flux, dopamine EC80; stronger effect = lower value; activity change, negative = inhibition, % at 10 µM; 3.2% of 360,000 active; in the data active means activity change below about -30%; further: on the % scale 0 is the no-effect control and ±100 the full control effect
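Inducible Hek293 Trex D1 cells (tetracycline, overnight, 30 C). Calcium dye 30–90 min RT. Antagonist mode: EC80 dopamine added after 180 s compound read.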
The depositor's hits bear a star; ? = inconclusive; . = not tested or not shown; ! = not active in a repeat. Rows were chosen to be rich in hits. Some 4% of all compounds tested hit in one or more screens of this group. Unless noted, no stated cut-off is given here; in the data, active means activation above about 30%; inactive means the rest.

SMILES	D1 PAM	D1 agonist	GRP78 ERSR act	TRHR ag	TRHR enhancer	D1 antag
Cc1ccc(CS(=O)Cc2ccc(C(=O)NCc3ccccc3Cl)o2)cc1 (configuration not stated)	8	-1	-4%	0	-3	10
O=C(Nc1c(Br)cc2c(c1Br)Cc1ccccc1-2)C(Cl)Cl	.	.	-2%	.	.	.
CC(OC(=O)Cc1coc2cc3c(cc12)CCC3)C(=O)NCc1ccc2c(c1)OCO2 (configuration not stated)	-2	5	-2%	0	14	.
CC(=O)N1CCCC1c1nc2ccccc2n1Cc1cccc(Cl)c1 (configuration not stated)	6	3	-1%	0	0	-33*
Clc1cccc(CNc2nnnn2-c2ccccc2)c1	-11	37*	-3%	0	-2	-46*
CC(C)c1ccc(NC2CCCN(C(=O)CCc3cn[nH]c3)C2)cc1 (configuration not stated)	-11	3	-3%	0	3	6
Cc1ccc2sc(N(CCN(C)C)C(=O)c3ccc4ccccc4c3)nc2c1C	-3	7	-9%	0	-1	2
CCCCc1nc2ccccc2c(NC(=O)CNC(C)(C)C)c1CCC	-5	3	-3%	0	1	-5
Cc1cccc(NC(=O)c2ccccc2-c2ccccc2)c1	1	1	0%	1	7	3
COc1ccc(NS(=O)(=O)c2ccc(O)c(C(=O)OCC(=O)NC(C)C3CC4CCC3C4)c2)cc1 (configuration not stated)	6	11	-5%	1	0	14
Cc1c(-c2ccccc2)[n+](=O)c(-c2ccco2)c(C)n1[O-]	1	-1	-3%	0	-5	-18
Cc1cc(N2CCN(c3ccc([N+](=O)[O-])c4cccnc34)CC2)c2ccccc2n1	-13	2	-2%	-1	4	-1
CCCN1C2CCCC1CC(NC(=O)c1ccc(F)cc1)C2 (configuration not stated)	-3	1	-3%	-1	3	-12
Cc1ccc(C)c(N(C)C(=O)c2ccc3c(=O)n4c(nc3c2)CCCCC4)c1	-4	0	-5%	0	-3	-13
CSCCCNC(=S)N1CCN(c2ccc(C(C)=O)cc2)CC1	-6	3	-1%	0	-3	-33*
Cc1ccc(C)c(-n2c(CCC(=O)O)ccc2-c2ccc(Cl)cc2)c1	-2	23	-2%	-1	-2	-32*
Fc1ccc(-c2nnc(CN3CCN(c4ncc(C(F)(F)F)cc4Cl)CC3)o2)cc1	4	2	-2%	0	-2	-5
CC(C)(C)c1ccc(S(=O)(=O)NCCc2ccncc2)cc1	-6	5	-5%	-1	-3	-95*
O=C(OCc1nnc(-c2ccccc2)o1)c1cc(S(=O)(=O)N2CCOCC2)c(Cl)cc1Cl	-4	3	-2%	0	-4	-34*
Cc1ccccc1CCN1CCCC(CN(C)CC(C)(C)C)C1 (configuration not stated)	-4	-4	-5%	0	-2	-54*
CC1(C)Cc2c(cnn2-c2cccc(F)c2)C(NC(=O)c2ccc[n+]([O-])c2)C1 (configuration not stated)	-1	1	-4%	0	31*	-23
CCc1ccccc1NC(=O)Nc1cccs1	-5	5	0%	0	-3	-9
CCC(C)(C)NC(=O)CN(C(=O)c1snc(C(N)=O)c1N)c1ccc2nc(C)sc2c1	-5	1	-3%	-1	-1	-55*
Cc1ccc(N/C=C/C(=O)c2ccccc2)cc1Br	-6	2	-2%	0	-2	7
COc1cc(OC)cc(-c2c(-c3cccs3)c3cc(-c4ccc5[nH]ccc5c4)ccc3n2C)c1	0	-2	-3%	1	40*	.
SMILES	D1 PAM	D1 agonist	GRP78 ERSR act	TRHR ag	TRHR enhancer	D1 antag
Cc1nc2ccccc2n1CC(O)COc1ccccc1Cl (configuration not stated)	-8	20	-5%	1	-12	-46*
Cc1nnc2ccc(-c3cccc(NS(=O)(=O)c4ccccc4Cl)c3)nn12	2	6	-2%	0	36*	-16
Clc1cccc(CSc2ccc(-c3cccs3)nn2)c1	-3	45*	-1%	0	2	-3
CCOc1ccc(NC(=O)N2CCC(c3ccc(C)cc3)C2)cc1 (configuration not stated)	-6	1	-1%	-1	-2	-31*!
CCN(CC)CCNC(=O)c1ccc(NC(=O)c2ccc(S(=O)(=O)N3CCCC3)cc2)cc1	.	.	0%	.	.	.
CCN(CC)c1ccc2cc(-c3nc(-c4ccccc4)no3)c(=O)oc2c1	9	317*	7%	55*	4	-34*
CCn1c(NCc2c[nH]c3ccccc23)nc2ccccc21	.	.	-4%	.	.	.
O=C(CSc1nc(=O)[nH]c2c1CCC2)NCc1ccccc1Cl	-3	-3	1%	0	4	.
O=C(CN1C2CCCC1CC(NC(=O)c1ccccc1)C2)Nc1ccccc1 (configuration not stated)	-4	9	-3%	-2	40*	-53*
CC(=O)c1cc(F)c(N2CCN(C(=O)COc3ccc(F)cc3)CC2)cc1C	-7	7	1%	0	-2	-33*
Cc1cc(N2CCN(c3ccc(C(F)(F)F)cc3[N+](=O)[O-])CC2)c2ccccc2n1	1	1	-2%	0	35*	19
COc1ccc(/C=C2\SC(=O)N(CCNC(=O)C3CCN(S(=O)(=O)c4cccs4)CC3)C2=O)cc1	-6	6	5%	0	1	-35*
OC(COc1cccc2ccccc12)CN1CCN(c2cccc(Cl)c2)CC1 (configuration not stated)	11	4	-1%	2	6	12
CC(=O)NNc1ncnc2c1cnn2-c1ccc(C)c(Cl)c1	2	7	2%	1	31*	-10
CN1CCN(C(=O)C2(NC(=O)Nc3cccc(F)c3)CCCCC2)CC1	-4	3	-4%	0	-5	-30*
CCCCOc1ccc(C(=O)NC(=S)Nc2ccc(CN3CCOCC3)cc2)cc1	-4	3	-5%	0	32*	-16
CC(C)(C)NC(=O)CCN(/N=C/c1ccccc1)C1=NS(=O)(=O)c2ccccc21	16	2	-1%	-1	-2	-4
CCOc1ccc(-c2nc(C#N)c(NC3CC3)o2)cc1	-1	2	1%	0	32*	1
Cc1ccc(Cc2c(-c3ccc(F)cc3)nc3c(C)cc(Br)cn23)cc1	.	.	7%	.	.	.
O=C(CN1C(=O)NC2(CCCCCC2)C1=O)c1ccc(F)cc1	-2	-2	1%	0	-8	-49*
COc1cccc(-c2nnc(NC(=O)c3ccc(Cl)s3)o2)c1	-5	73*	-2%	-1	1	-36*
CCCCn1c(=N)n(CCOc2ccccc2OC)c2ccccc21	-8	33*	-4%	-1	4	-3
Cn1cnc([N+](=O)[O-])c1Oc1cccc2ccccc12	2	0	?	-1	37*	-3
O=C(NCc1ccc2c(c1)OCO2)c1nc(S(=O)(=O)Cc2ccccc2F)ncc1Cl	-11	3	-14%	1	-24	-49*
